From the supplement of paper PMC6411743
± gives the standard deviation of the averaged measurements. The full data set covers some 6,200 targets. This sample favours those with the largest changes.

Assays:
Test in all cases: NP40-soluble protein abundance relative to vehicle (solubility fold change) (ratio); higher = more soluble protein in presence of AMP-PNP
UniProt Q58A45|Q58A45-3 = target: T1, UniProt Q58A45|Q58A45-3
T1 sequence (whole entry): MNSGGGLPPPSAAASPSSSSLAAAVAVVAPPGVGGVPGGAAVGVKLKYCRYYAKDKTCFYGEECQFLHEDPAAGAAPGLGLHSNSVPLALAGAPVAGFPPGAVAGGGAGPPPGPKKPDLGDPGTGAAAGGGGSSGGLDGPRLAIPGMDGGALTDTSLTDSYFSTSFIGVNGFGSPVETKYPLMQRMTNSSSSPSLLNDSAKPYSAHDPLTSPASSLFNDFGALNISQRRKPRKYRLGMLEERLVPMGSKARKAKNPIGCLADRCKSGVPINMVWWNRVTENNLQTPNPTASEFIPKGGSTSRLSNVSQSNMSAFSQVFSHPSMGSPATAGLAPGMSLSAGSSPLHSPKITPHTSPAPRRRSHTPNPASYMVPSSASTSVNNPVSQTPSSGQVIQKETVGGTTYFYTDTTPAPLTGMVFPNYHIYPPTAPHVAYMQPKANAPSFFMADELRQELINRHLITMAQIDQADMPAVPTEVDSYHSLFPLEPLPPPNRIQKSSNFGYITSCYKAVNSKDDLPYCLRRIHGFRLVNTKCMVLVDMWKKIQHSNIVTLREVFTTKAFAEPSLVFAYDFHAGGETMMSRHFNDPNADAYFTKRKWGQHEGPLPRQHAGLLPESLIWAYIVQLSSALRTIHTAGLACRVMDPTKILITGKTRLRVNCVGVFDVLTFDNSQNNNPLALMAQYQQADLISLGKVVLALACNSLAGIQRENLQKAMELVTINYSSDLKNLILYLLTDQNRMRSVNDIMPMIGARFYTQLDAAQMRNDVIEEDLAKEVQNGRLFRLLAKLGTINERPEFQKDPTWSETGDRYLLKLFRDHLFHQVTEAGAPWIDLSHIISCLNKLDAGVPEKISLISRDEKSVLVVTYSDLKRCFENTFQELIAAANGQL
Procedure, shortened: (§1)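 Values are fold changes against the detergent-processed vehicle, based on vsn-normalised intensities. Jurkat crude lysate was treated at eight concentrations from 0.1 to 10 mM (10 min at room temperature, then 3 min at 37 °C), solubilised with 0.8% NP40 and benzonase, ultracentrifuged and analysed by TMT-labelled LC-MS/MS over three independent experiments.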

UniProt Q5SGD2|Q5SGD2-3 = target: T2, UniProt Q5SGD2|Q5SGD2-3
T2 sequence (whole entry): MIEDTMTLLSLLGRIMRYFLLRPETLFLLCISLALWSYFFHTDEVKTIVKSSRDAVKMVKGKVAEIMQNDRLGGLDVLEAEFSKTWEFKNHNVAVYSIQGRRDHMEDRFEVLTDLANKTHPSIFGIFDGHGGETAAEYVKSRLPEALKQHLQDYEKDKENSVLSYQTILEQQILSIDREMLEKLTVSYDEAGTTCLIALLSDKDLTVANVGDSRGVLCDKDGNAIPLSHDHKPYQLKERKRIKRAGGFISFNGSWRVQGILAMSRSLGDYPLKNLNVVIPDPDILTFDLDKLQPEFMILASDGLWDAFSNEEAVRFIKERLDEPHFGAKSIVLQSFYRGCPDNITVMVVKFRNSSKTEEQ
Procedure, shortened: as §1

[1] = target: T3, UniProt Q6PJT7-2|Q6PJT7-3|Q6PJT7-5|Q6PJT7-9|Q6PJT7
T3 sequence (whole entry): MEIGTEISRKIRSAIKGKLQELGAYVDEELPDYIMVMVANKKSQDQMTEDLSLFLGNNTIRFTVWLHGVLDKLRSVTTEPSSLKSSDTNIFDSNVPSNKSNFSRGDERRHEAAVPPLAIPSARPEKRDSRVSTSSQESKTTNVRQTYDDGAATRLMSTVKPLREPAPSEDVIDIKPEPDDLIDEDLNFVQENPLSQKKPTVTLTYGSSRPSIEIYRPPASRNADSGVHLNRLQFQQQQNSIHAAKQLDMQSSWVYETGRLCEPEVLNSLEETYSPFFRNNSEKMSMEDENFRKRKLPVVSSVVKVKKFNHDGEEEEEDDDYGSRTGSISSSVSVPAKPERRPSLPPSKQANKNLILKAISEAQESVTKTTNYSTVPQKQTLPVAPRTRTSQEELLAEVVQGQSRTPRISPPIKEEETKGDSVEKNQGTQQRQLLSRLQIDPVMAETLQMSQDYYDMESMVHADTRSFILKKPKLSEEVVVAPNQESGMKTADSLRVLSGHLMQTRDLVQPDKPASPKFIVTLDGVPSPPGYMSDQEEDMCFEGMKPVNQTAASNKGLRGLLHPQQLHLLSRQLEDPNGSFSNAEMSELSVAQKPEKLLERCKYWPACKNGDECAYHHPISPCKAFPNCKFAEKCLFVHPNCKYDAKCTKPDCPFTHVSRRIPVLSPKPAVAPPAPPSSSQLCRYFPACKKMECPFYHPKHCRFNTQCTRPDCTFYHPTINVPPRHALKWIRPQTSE
Procedure, shortened: as §1

UniProt Q8N0Z3 = target: T4, UniProt Q8N0Z3
T4 sequence (whole entry): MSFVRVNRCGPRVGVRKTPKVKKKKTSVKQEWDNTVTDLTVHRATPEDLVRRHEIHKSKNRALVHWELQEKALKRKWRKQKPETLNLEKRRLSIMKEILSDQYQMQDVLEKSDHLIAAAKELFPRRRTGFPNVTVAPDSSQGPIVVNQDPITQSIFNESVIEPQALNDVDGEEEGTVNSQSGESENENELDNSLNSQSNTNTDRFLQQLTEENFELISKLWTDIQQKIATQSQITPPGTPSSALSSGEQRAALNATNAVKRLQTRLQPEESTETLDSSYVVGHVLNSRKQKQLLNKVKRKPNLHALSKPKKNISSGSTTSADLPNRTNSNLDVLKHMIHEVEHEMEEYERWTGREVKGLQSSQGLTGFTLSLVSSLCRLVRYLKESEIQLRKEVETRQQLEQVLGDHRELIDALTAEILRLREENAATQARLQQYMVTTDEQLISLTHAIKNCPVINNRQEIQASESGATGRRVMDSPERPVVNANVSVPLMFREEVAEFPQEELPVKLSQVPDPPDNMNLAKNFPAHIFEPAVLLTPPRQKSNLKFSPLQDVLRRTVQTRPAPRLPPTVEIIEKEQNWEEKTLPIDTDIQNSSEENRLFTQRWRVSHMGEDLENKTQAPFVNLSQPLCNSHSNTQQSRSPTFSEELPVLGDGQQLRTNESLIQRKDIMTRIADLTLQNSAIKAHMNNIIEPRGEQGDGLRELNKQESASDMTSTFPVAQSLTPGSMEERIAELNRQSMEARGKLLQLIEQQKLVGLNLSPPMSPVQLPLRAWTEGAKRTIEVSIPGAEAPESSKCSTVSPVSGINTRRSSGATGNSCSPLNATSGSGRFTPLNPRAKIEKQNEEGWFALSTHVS
Procedure, shortened: as §1

[2] = target: T5, UniProt Q92581-2|Q92581-3|Q92581
T5 sequence (whole entry): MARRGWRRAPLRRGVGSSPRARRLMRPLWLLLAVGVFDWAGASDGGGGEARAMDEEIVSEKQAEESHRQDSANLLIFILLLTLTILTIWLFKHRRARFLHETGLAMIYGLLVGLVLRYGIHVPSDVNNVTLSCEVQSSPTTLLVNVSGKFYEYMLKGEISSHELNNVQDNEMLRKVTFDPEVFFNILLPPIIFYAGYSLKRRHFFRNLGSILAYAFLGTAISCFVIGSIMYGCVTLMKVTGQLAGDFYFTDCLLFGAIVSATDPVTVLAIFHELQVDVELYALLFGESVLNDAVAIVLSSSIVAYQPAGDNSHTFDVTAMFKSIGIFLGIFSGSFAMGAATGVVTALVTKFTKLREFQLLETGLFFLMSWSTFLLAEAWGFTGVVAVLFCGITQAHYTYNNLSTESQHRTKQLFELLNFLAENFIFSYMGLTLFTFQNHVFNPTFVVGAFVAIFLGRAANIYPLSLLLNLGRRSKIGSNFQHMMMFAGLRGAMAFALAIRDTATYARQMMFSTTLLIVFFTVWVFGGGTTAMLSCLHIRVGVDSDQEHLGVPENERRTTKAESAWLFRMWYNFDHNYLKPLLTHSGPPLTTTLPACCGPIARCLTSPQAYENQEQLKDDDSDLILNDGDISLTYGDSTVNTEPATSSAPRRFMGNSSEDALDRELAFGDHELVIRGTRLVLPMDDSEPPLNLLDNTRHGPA
Procedure, shortened: as §1

With `Nc1ncnc2c1ncn2[C@@H]1O[C@H](COP(=O)(O)OP(=O)(O)NP(=O)(O)O)[C@@H](O)[C@H]1O` [adenylyl imidodiphosphate] the NP40-soluble protein abundance (UniProt Q58A45|Q58A45-3; concentration: 1mM) was 1.032 ± 0.0089, the NP40-soluble protein abundance (UniProt Q58A45|Q58A45-3; concentration: 2mM) was 1.02 ± 0.024 and the NP40-soluble protein abundance (UniProt Q58A45|Q58A45-3; concentration: 4mM) was 1.02 ± 0.03. For the same compound, the NP40-soluble protein abundance (UniProt Q58A45|Q58A45-3; concentration: 6mM) was 0.999 ± 0.026, the NP40-soluble protein abundance (UniProt Q58A45|Q58A45-3; concentration: 8mM) was 1.03 ± 0.022 and the NP40-soluble protein abundance (UniProt Q58A45|Q58A45-3; concentration: 10mM) was 1.01 ± 0.022. The NP40-soluble protein abundance (UniProt Q5SGD2|Q5SGD2-3; concentration: 1mM) was 1.02 ± 0.029, the NP40-soluble protein abundance (UniProt Q5SGD2|Q5SGD2-3; concentration: 2mM) was 1.03 ± 0.049 and the NP40-soluble protein abundance (UniProt Q5SGD2|Q5SGD2-3; concentration: 4mM) was 1 ± 0.019. For the same compound, the NP40-soluble protein abundance (UniProt Q5SGD2|Q5SGD2-3; concentration: 6mM) was 1 ± 0.016, the NP40-soluble protein abundance (UniProt Q5SGD2|Q5SGD2-3; concentration: 8mM) was 1.02 ± 0.06 and the NP40-soluble protein abundance (UniProt Q5SGD2|Q5SGD2-3; concentration: 10mM) was 1.006 ± 0.0075. It also gave an NP40-soluble protein abundance ([1]; concentration: 1mM) of 1.04 ± 0.018, an NP40-soluble protein abundance ([1]; concentration: 2mM) of 1.17 ± 0.082 and an NP40-soluble protein abundance ([1]; concentration: 4mM) of 1.2 ± 0.061. It also gave an NP40-soluble protein abundance ([1]; concentration: 6mM) of 1.28 ± 0.14, an NP40-soluble protein abundance ([1]; concentration: 8mM) of 1.29 ± 0.15 and an NP40-soluble protein abundance ([1]; concentration: 10mM) of 1.33 ± 0.13. For the same compound, the NP40-soluble protein abundance (UniProt Q8N0Z3; concentration: 1mM) was 0.943 ± 0.051, the NP40-soluble protein abundance (UniProt Q8N0Z3; concentration: 2mM) was 0.976 ± 0.024 and the NP40-soluble protein abundance (UniProt Q8N0Z3; concentration: 4mM) was 0.959 ± 0.03. The NP40-soluble protein abundance (UniProt Q8N0Z3; concentration: 6mM) was 0.955 ± 0.027, the NP40-soluble protein abundance (UniProt Q8N0Z3; concentration: 8mM) was 0.957 ± 0.026 and the NP40-soluble protein abundance (UniProt Q8N0Z3; concentration: 10mM) was 0.964 ± 0.02. It also gave an NP40-soluble protein abundance ([2]; concentration: 1mM) of 0.999 ± 0.012, an NP40-soluble protein abundance ([2]; concentration: 2mM) of 0.9876 ± 0.0034 and an NP40-soluble protein abundance ([2]; concentration: 4mM) of 0.957 ± 0.028. The NP40-soluble protein abundance ([2]; concentration: 6mM) was 0.9812 ± 0.0025, the NP40-soluble protein abundance ([2]; concentration: 8mM) was 0.979 ± 0.025 and the NP40-soluble protein abundance ([2]; concentration: 10mM) was 0.96 ± 0.026.
